Results as given in PubChem BioAssay (Tox21).
Records with an inconclusive call do not appear. Values without a mark were called inactive. Active and inactive are the calls of the source. Calls follow the shape of the dose curve; as a rule, active = well fitted inhibition curve with a large enough effect in the repeat runs; inconclusive = weak or mixed curves; inactive = no such curve, though single readings can be large or run the other way.
% is scaled to controls: 0 for no effect and ±100 for the full control effect; potency is read from the fitted curve at half-maximal effect.

Each compound was assayed against Cytochrome P450 3A4 (Homo sapiens) (UniProt P08684) (assay: Cytochrome P450 Family 3 Subfamily A Member 4 (CYP3A4) small molecule antagonists: luciferase reporter qHTS assay (AID 1671201; also: nearly all actives have a fitted effect of over 50% in size)). Conditions: P450-Glo CYP3A4 enzyme, luciferin luminescence, 1 h; series mostly up to 115 µM; activity change, negative = inhibition: at the top concentration.
Cytochrome P450 3A4 (Homo sapiens), sequence (P08684 whole entry, looked up): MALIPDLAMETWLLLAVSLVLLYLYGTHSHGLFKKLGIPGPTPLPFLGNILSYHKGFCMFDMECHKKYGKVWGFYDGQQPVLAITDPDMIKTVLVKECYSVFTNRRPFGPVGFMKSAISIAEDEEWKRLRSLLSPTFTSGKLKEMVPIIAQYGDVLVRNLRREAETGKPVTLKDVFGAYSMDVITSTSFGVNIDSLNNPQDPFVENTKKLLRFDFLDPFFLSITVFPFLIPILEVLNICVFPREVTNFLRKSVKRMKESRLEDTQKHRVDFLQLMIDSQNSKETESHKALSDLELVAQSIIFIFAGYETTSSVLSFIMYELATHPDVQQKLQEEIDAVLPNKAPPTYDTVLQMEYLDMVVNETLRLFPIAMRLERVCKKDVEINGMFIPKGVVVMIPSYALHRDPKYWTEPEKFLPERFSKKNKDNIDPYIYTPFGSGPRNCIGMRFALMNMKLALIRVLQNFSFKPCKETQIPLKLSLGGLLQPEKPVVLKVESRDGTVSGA
Method in brief: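 Enzyme and proluciferin substrate are mixed with test chemicals for 10 min, then NADPH regeneration system drives turnover for 1 h at room temperature. A detection reagent halts the reaction; luminescence after 20 min gives relative activity.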
In the case of `CCOc1ccc(O)cc1`, the “activity change, negative = inhibition” value was 0.686%.
In the case of `Nc1ccc([N+](=O)[O-])c(C(F)(F)F)c1`, the “activity change, negative = inhibition” value was -16.3% [at 52.9 µM].
With `CCCCCCCCCCCCCCOS(=O)(=O)O` the “activity change, negative = inhibition” value was 32.6%.
`ClCCOCCOCCCl` was tested, and the “activity change, negative = inhibition” value was 13.3%.
With `CCCCCCCCCCCC(=O)OC[C@@H](O)[C@H]1OC[C@H](OCCO)[C@H]1OCCO` the Potency was 17.4 µM (active).
With `Nc1cc(C(=O)O)c(O)c(S(=O)(=O)O)c1` the “activity change, negative = inhibition” value was 4.87%.
In the case of `O=C1OC(=O)C2C3C=CC(C3)C12` (stereo not drawn), the “activity change, negative = inhibition” value was 11.1%.
For `CC(C)(O)c1ccc(CNC(=O)c2cccnc2Oc2ccc(F)cc2)cc1`, the Potency was 31.7 µM (active).
For `COc1ccc(S(=O)(=O)N2C(=O)[C@@](c3ccccc3OC)(N3C[C@H](O)C[C@H]3C(=O)N(C)C)c3cc(Cl)ccc32)c(OC)c1`, the Potency was 0.0894 µM (active).
For `COc1ccc(-c2nc3ccc(C4=NNC(=O)CC4C)cc3[nH]2)cc1` (stereo not drawn), the “activity change, negative = inhibition” value was -26.6% [at 52.9 µM].
For `OCCNCc1ccccc1`, the “activity change, negative = inhibition” value was -19%.
In the case of `CN(C)CCN(Cc1ccccc1)c1ccccn1`, the “activity change, negative = inhibition” value was -21.3% [at 52.9 µM].
`CC(C)Nc1ccc(NC(C)C)c2c1C(=O)c1ccccc1C2=O` was tested, and the Potency was 3.3 µM (active).
`CCCCCCCCCOS(=O)(=O)O` was tested, and the “activity change, negative = inhibition” value was 53.1%.
`CCCCCCCCCCCCCCCCCCOS(=O)(=O)O` was tested, and the “activity change, negative = inhibition” value was -21.7%.
With `CCCn1cnc2c1c(=O)n(CCCCC(C)=O)c(=O)n2C` the “activity change, negative = inhibition” value was 2.85% [at 52.9 µM].
`O=C(O)c1nc(Cl)c(Cl)c(Cl)c1Cl` was tested, and the “activity change, negative = inhibition” value was 25.7%.
For `C=CC(=O)OCCOCCOC(=O)C=C`, the “activity change, negative = inhibition” value was -17.2%.
`O=S(c1cc(Cl)cc(Cl)c1O)c1cc(Cl)cc(Cl)c1O` was tested, and the “activity change, negative = inhibition” value was 24.3% [at 52.9 µM].
For `CN(C)CCN(Cc1ccc(Cl)cc1)c1ccccn1`, the “activity change, negative = inhibition” value was 1.99% [at 52.9 µM].
`CC(CC=O)c1ccccc1` (stereo not drawn) was tested, and the Potency was 20 µM (active).
With `CCCCCCCCCCCCN1CCCCCC1=O` the “activity change, negative = inhibition” value was -6.06%.
`Cc1ncc(CO)c(C=O)c1O` was tested, and the “activity change, negative = inhibition” value was 1.93% [at 52.9 µM].
